Holding throughout (assay): NCI-60 one-dose screen, 48 h (100 = growth as untreated, 0 = no growth, -100 = all killed)
Conditions in all cases: 10 µM unless noted

Assay [1] deals with SR leukemia.
Assay [2] concerns RPMI-8226 leukemia.
The test system of assay [3] is OVCAR-8 ovarian.
The subject of assay [4] is OVCAR-5 ovarian.
Assay [5] deals with OVCAR-4 ovarian.
For assay [6], the system named is SK-OV-3 ovarian.
The subject of assay [7] is IGROV1 ovarian.
The subject of assay [8] is OVCAR-3 ovarian.
The test system of assay [9] is NCI/ADR-RES ovarian.

The structures appear in SMILES notation. Compounds without any hit were thinned out: in the full panel of roughly 83,000, 20% have a hit.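 For each line, cells grew in 96-well plates with the test compound present at a single concentration for 48 hours.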 Values without a mark were called inactive. Active and inactive are the calls of the source. How the source made its calls: active means growth percent below 10; inactive means the rest.

As to `Cc1cc(Nc2ncc(Cl)c(Nc3ccccc3S(=O)(=O)C(C)C)n2)c(OC(C)C)cc1C1CCNCC1`, the growth in [1] is -44.7% (active); in [2] it was -56.7% (active); in assay [3], -67.2% (active); in assay [4], -96.6% (active); in assay [5], -89.2% (active); in [6], -32.2% (active). Moreover, the results for the growth in [7], in [8] and in assay [9] were -72.2% (active), -96.4% (active) and -60.6% (active), respectively.

Take `O=C(NC[C@H](O)CO)c1ccncc1Nc1ccc(I)cc1F`: the growth was 57.2% in assay [1]; 74.6% in [2]; 66.9% in assay [3]; 7.42% (active) in assay [4]; 41.4% in assay [5]; 33.8% in assay [6]. Further, the growth in assay [7] was 16.3%; in assay [8], 83.7%; in assay [9], 58.7%.

`Nc1ncnc2c1ccn2-c1cccc(NC(=O)c2ccc(N3CCOCC3)c(C(F)(F)F)c2)c1`: the growth was 51.8% in [1]; 4.92% (active) in assay [2]; 24.8% in [3]; 72.9% in assay [4]; 104% in assay [5]; 77.3% in assay [6]. For the same molecule, the values for the growth in assay [7], in [8] and in assay [9] were 40.5%, 43.2% and 26.2%, respectively.

For `C=CC(=O)N1CCC[C@H](n2c(=O)n(-c3ccc(Oc4ccccc4)cc3)c3c(N)ncnc32)C1`, the growth in assay [1] was 74%; in [2], 76.4%; in assay [3], 65.8%; in assay [4], 86.6%; in assay [5] it was 85.3%; in [6] it was 3% (active). Further, the growth is 30.7% in [7], 76.4% in [8] and 74.9% in assay [9].

As for `COc1cc(Nc2ncc(F)c(Nc3ccc4c(n3)NC(=O)C(C)(C)O4)n2)cc(OC)c1OC`, the growth in assay [1] was 38.5%; in assay [2] it was 71.8%; in assay [3], 67.3%; in assay [4], 24.1%; in assay [5], 73.8%; in assay [6], 21.8%. The growth in assay [7] was -9.34% (active); in assay [8], 63.4%; in assay [9], 59.1%.

With `Cc1c(CN2CCN(C(=O)[C@H](C)O)CC2)sc2c(N3CCOCC3)nc(-c3cnc(N)nc3)nc12`, the growth in [1] was -3.28% (active); in assay [2] it was 1.84% (active); in [3], -4.51% (active); in [4] it was -11.6% (active); in assay [5], -9.47% (active); in [6], -39.1% (active). Also, the growth was -50.1% (active) in assay [7], 3.12% (active) in assay [8] and 7% (active) in assay [9].

Consider `Cn1ncc(Cl)c1-c1cc(C(=O)N[C@H](CN)Cc2cccc(F)c2)sc1Cl`, for which the growth in assay [1] was -29.6% (active); in assay [2], -10.3% (active); in [3] it was 15.5%; in assay [4], 35.3%; in [5], 35.6%; in [6], -12.8% (active). The figures for the growth in assay [7], in assay [8] and in assay [9] were -21.5% (active), 31% and 28.6%, respectively.

As for `COc1cc2c(cc1OCCCCCCN1CCN(c3ncnc4ccccc34)CC1)N=CC1CCCN1C2=O` (stereo unspecified), the growth in assay [1] is -29.6% (active); in assay [2] it was -47.4% (active); in assay [3] it was -12.1% (active); in assay [4], 10.2%; in [5], -14.4% (active); in [6] it was 20.7%. Also, the growth in assay [7] was 1.08% (active); in assay [8] it was -6.78% (active); in assay [9], 6.93% (active).

Regarding `O=C(O)c1ccc2c(c1)nc(Nc1cccc(Cl)c1)c1ccncc12`, the growth is -11.3% (active) in [1]; 10.6% in [2]; 5.65% (active) in [3]; 10.6% in [4]; -2.42% (active) in assay [5]; -27.1% (active) in assay [6]. Further, the growth is -22.2% (active) in assay [7], 2.03% (active) in assay [8] and 5.81% (active) in assay [9].

Turning to `COc1cc(CCc2cc(NC(=O)c3ccc(N4C[C@@H](C)N[C@@H](C)C4)cc3)n[nH]2)cc(OC)c1`, the growth in assay [1] was -11% (active); in assay [2], 41.5%; in assay [3] it was 58.4%; in assay [4], 29.7%; in assay [5] it was 49.6%; in [6], 25.6%. Besides, the growth in assay [7] is 16.7%; in assay [8], 78.8%; in assay [9], 91.3%.

Take `O=C(Cc1ccc(/C=C/C(=O)c2ncc[nH]2)cc1)Nc1ccc(S(F)(F)(F)(F)F)cc1`: the growth in assay [1] was 4.88% (active); in assay [2] it was -17.6% (active); in assay [3], 88.2%; in assay [4] it was 86.8%; in [5], 93.2%; in [6], 101%. Moreover, the values for the growth in assay [7], in assay [8] and in assay [9] were 52.8%, 80.3% and 97.2%, respectively.

In the case of `CNC(=O)c1c(C)oc2cc(Oc3ncnc4cc(OC)c(OC)cc34)ccc12`, the growth in assay [1] was 85.7%; in [2], 105%; in assay [3], 85.3%; in [4] it was 95.3%; in assay [5] it was 78.3%; in [6], 92.3%. For the same molecule, the growth was 95.2% in assay [7], 89.2% in assay [8] and 95.1% in [9].

Turning to `CO[C@@H](C(=O)N1Cc2[nH]nc(NC(=O)c3ccc(N4CCN(C)CC4)cc3)c2C1)c1ccccc1`, the growth in assay [1] was -1.07% (active); in assay [2], 44%; in [3], 5.58% (active); in [4] it was 4.9% (active); in assay [5], 9.35% (active); in assay [6], 7.44% (active). For the same molecule, the growth is -16.1% (active) in assay [7], 40.6% in [8] and 81.7% in assay [9].

Turning to `COCCOc1cnc2ccn([C@H](C)c3nnc4c(F)cc(-c5cnn(C)c5)cn34)c(=O)c2c1`, the growth in assay [1] is 84%; in assay [2], 78.8%; in assay [3], 86.9%; in assay [4] it was 31.5%; in [5], 88.4%; in assay [6], 82.4%. For the same molecule, the results for the growth in [7], in assay [8] and in assay [9] were 66.3%, 102% and 91.3%, respectively.

For the origin of these results see PubChem BioAssay (NCI).
